Some test systems named below: EKVX NSCLC; SN12C renal; UO-31 renal; TK-10 renal; ACHN renal; CAKI-1 renal; A498 renal; CCRF-CEM leukemia; SR leukemia; RPMI-8226 leukemia; OVCAR-8 ovarian; OVCAR-5 ovarian; OVCAR-4 ovarian; SK-OV-3 ovarian; IGROV1 ovarian; OVCAR-3 ovarian; HS 578T breast; NCI/ADR-RES ovarian; MOLT-4 leukemia.
What all share (experiment): NCI-60 one-dose screen, 48 h (100 = growth as untreated, 0 = no growth, -100 = all killed)
Common to all, as to details: 10 µM unless noted

The panel holds about 83,000 compounds, 20% with a hit somewhere; the sample as a whole holds those more often.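 Cells were grown in 96-well plates and exposed to the test compound at a single concentration for 48 hours; results are reported as percent growth, with values below 10 considered active.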 A number with no mark means an inactive call. Active and inactive are the calls of the source.

Turning to `Cc1nc2c(c(N3CCCc4ccccc43)n1)CCC2`, the growth was 86.4% in the experiment with EKVX NSCLC; 31.5% with SN12C renal; 29.6% with UO-31 renal; 57.8% in the experiment on TK-10 renal; 18.8% in the experiment with ACHN renal; 20.7% in the experiment with CAKI-1 renal. In addition, the growth was -1.39% (active) with A498 renal; 1.69% (active) with CCRF-CEM leukemia; 2.73% (active) in the experiment with SR leukemia; 11.2% with RPMI-8226 leukemia; 11% in the experiment with OVCAR-8 ovarian; 48.3% in the experiment on OVCAR-5 ovarian. Further, the growth with OVCAR-4 ovarian was 42.4%; in the experiment on SK-OV-3 ovarian it was 5.28% (active); in the experiment on IGROV1 ovarian, 24.5%; in the experiment with OVCAR-3 ovarian, -41.2% (active); in the experiment on HS 578T breast it was 23%; with NCI/ADR-RES ovarian, 9.25% (active).

For the molecule `Cc1ccc(NS(=O)(=O)c2ccc3c(c2)C2OCCC2C(c2ccc(C(=O)C(C)C)cc2)N3)cc1C` (stereo not drawn), the growth with EKVX NSCLC is 24.7%; in the experiment with SN12C renal, 52.3%; in the experiment on UO-31 renal it was 25.7%; with TK-10 renal it was 63.5%; in the experiment with ACHN renal it was 32.3%; in the experiment on CAKI-1 renal, 45.5%. For the same molecule, the growth was 40.1% with A498 renal; 60.3% in the experiment with CCRF-CEM leukemia; 31.1% with MOLT-4 leukemia; 58.1% in the experiment with OVCAR-8 ovarian; 60.6% with OVCAR-5 ovarian; 34.6% in the experiment on OVCAR-4 ovarian. In addition, the growth was 59.3% with SK-OV-3 ovarian; 56.9% in the experiment on IGROV1 ovarian; 59.6% in the experiment on OVCAR-3 ovarian; 81.7% in the experiment on HS 578T breast; 41.9% with NCI/ADR-RES ovarian.

In the case of `COc1ccc(C(=O)Nn2c(NCC(=O)N3c4ccccc4Sc4ccccc43)nnc2-c2ccc(O)cc2)cc1`, the growth in the experiment with EKVX NSCLC is 108%; with SN12C renal, 94.7%; in the experiment on UO-31 renal, 98.1%; with TK-10 renal, 109%; in the experiment with ACHN renal it was 103%; with CAKI-1 renal it was 107%. For the same molecule, the growth was 90.2% in the experiment with A498 renal; 110% in the experiment with CCRF-CEM leukemia; 110% in the experiment with MOLT-4 leukemia; 105% with RPMI-8226 leukemia; 89.3% with OVCAR-5 ovarian; 120% in the experiment with OVCAR-4 ovarian. In addition, the growth in the experiment with SK-OV-3 ovarian was 105%; in the experiment with IGROV1 ovarian, 110%; in the experiment with OVCAR-3 ovarian, 121%; in the experiment with HS 578T breast, 106%.

Regarding `N#Cc1c(-c2ccccn2)[nH]c(=S)[nH]c1=O`, the growth in the experiment on EKVX NSCLC was 101%; with SN12C renal, 112%; in the experiment with UO-31 renal it was 84.6%; in the experiment with TK-10 renal it was 94.3%; in the experiment with ACHN renal it was 108%; with CAKI-1 renal, 98.8%. In addition, the growth is 89.6% in the experiment with A498 renal; 99.3% in the experiment with MOLT-4 leukemia; 95.4% in the experiment with SR leukemia; 112% in the experiment on RPMI-8226 leukemia; 109% in the experiment with OVCAR-8 ovarian; 94.6% with OVCAR-5 ovarian. The growth in the experiment on OVCAR-4 ovarian is 119%; in the experiment on SK-OV-3 ovarian it was 104%; in the experiment on IGROV1 ovarian it was 110%; in the experiment with OVCAR-3 ovarian it was 105%; in the experiment on HS 578T breast, 109%; in the experiment with NCI/ADR-RES ovarian it was 109%.

Turning to `Cn1c(=O)c2[nH]c(NN)nc2n(C)c1=O`, the growth in the experiment on EKVX NSCLC was 120%; in the experiment with SN12C renal, 108%; in the experiment with UO-31 renal it was 90.8%; in the experiment with TK-10 renal, 107%; with ACHN renal, 105%; in the experiment with CAKI-1 renal it was 96%. Further, the growth is 109% in the experiment on A498 renal; 92.4% in the experiment on CCRF-CEM leukemia; 96.1% with MOLT-4 leukemia; 96% in the experiment with RPMI-8226 leukemia; 115% with OVCAR-5 ovarian; 116% in the experiment on OVCAR-4 ovarian. For the same molecule, the growth with SK-OV-3 ovarian was 114%; in the experiment with IGROV1 ovarian, 116%; in the experiment on OVCAR-3 ovarian, 118%; in the experiment on HS 578T breast, 122%; with NCI/ADR-RES ovarian, 113%.

Turning to `COc1ccc(NC(=O)CSc2nnc(-c3cc(-c4ccc(S(N)(=O)=O)cc4)nc4ccccc34)n2-c2ccccc2)cc1`, the growth in the experiment with EKVX NSCLC is 78.5%; in the experiment with SN12C renal, 81.6%; in the experiment on UO-31 renal it was 74.5%; with TK-10 renal, 103%; in the experiment with ACHN renal it was 81.6%; with CAKI-1 renal it was 61.2%. Moreover, the growth in the experiment on A498 renal was 54.3%; in the experiment on CCRF-CEM leukemia, 73.2%; with MOLT-4 leukemia, 58%; in the experiment with RPMI-8226 leukemia it was 57.9%; in the experiment with OVCAR-8 ovarian it was 75.4%; in the experiment with OVCAR-5 ovarian, 92.8%. Besides, the growth was 88.6% with OVCAR-4 ovarian; 89.8% with SK-OV-3 ovarian; 77.9% with IGROV1 ovarian; 95.1% with OVCAR-3 ovarian; 75.6% in the experiment with HS 578T breast; 104% with NCI/ADR-RES ovarian.

On to `CCSC1=NC2C(N(CC)C(=O)N2CC)N1/N=C/C=C/c1ccccc1[N+](=O)[O-]` (stereo not drawn), for which the growth in the experiment on EKVX NSCLC was 46.5%; in the experiment on SN12C renal, 19.8%; in the experiment on UO-31 renal, 34.6%; with TK-10 renal, 70.6%; in the experiment on ACHN renal, 25.1%; in the experiment with CAKI-1 renal, 19.5%. The growth was -5.18% (active) in the experiment on A498 renal; 15.1% in the experiment with MOLT-4 leukemia; 15.1% in the experiment with SR leukemia; 17.3% in the experiment with RPMI-8226 leukemia; 8.6% (active) in the experiment with OVCAR-8 ovarian; 22.8% in the experiment on OVCAR-5 ovarian. Besides, the growth was 42.6% with OVCAR-4 ovarian; 28% in the experiment on SK-OV-3 ovarian; 15.3% in the experiment with IGROV1 ovarian; -2.75% (active) in the experiment with OVCAR-3 ovarian; 6.38% (active) in the experiment with HS 578T breast; 4.68% (active) in the experiment with NCI/ADR-RES ovarian.

As for `O=c1cc(-c2ccc(Cl)cc2)[nH]c2ccccc12`, the growth in the experiment with EKVX NSCLC was 68.3%; in the experiment on SN12C renal, 96.9%; in the experiment on UO-31 renal, 74.6%; with TK-10 renal, 110%; in the experiment on ACHN renal, 85.6%; in the experiment with CAKI-1 renal, 73.7%. Also, the growth is 75.1% in the experiment with A498 renal; 110% with MOLT-4 leukemia; 71.5% in the experiment on RPMI-8226 leukemia; 102% in the experiment with OVCAR-8 ovarian; 91.7% in the experiment on OVCAR-5 ovarian; 92.1% in the experiment on OVCAR-4 ovarian. The growth in the experiment on SK-OV-3 ovarian was 90.4%; in the experiment with IGROV1 ovarian, 81.7%; in the experiment on OVCAR-3 ovarian it was 81.7%; in the experiment with HS 578T breast, 106%; in the experiment on NCI/ADR-RES ovarian, 62.2%.

`CCOC(=O)c1ccc(N2NC(=O)/C(=C/c3ccc([N+](=O)[O-])o3)C2=O)cc1`: the growth was 111% with EKVX NSCLC; 119% in the experiment with SN12C renal; 100% with UO-31 renal; 106% with TK-10 renal; 104% in the experiment with ACHN renal; 108% with CAKI-1 renal. The growth was 109% in the experiment on A498 renal; 89.3% in the experiment on CCRF-CEM leukemia; 105% with MOLT-4 leukemia; 90.7% in the experiment on RPMI-8226 leukemia; 97.9% in the experiment on OVCAR-8 ovarian; 108% in the experiment with OVCAR-5 ovarian. Moreover, the growth was 110% in the experiment with OVCAR-4 ovarian, 117% in the experiment on SK-OV-3 ovarian, 88.7% in the experiment on OVCAR-3 ovarian and 113% in the experiment on HS 578T breast.

As to `c1ccc(-c2nc([P+](c3ccccc3)(c3ccccc3)c3ccccc3)c(N3CCOCC3)o2)cc1`, the growth was 14.9% in the experiment with EKVX NSCLC; 1.32% (active) in the experiment on SN12C renal; 74% with UO-31 renal; 29.9% in the experiment with TK-10 renal; 13.2% in the experiment with ACHN renal; 50.9% with CAKI-1 renal. Besides, the growth with A498 renal is 11.7%; with CCRF-CEM leukemia, 13.4%; in the experiment on MOLT-4 leukemia, 7.65% (active); in the experiment on RPMI-8226 leukemia it was -28.5% (active); in the experiment on OVCAR-8 ovarian, 1.55% (active); in the experiment on OVCAR-5 ovarian, 11.1%. Moreover, the growth was 11.4% in the experiment with OVCAR-4 ovarian, 16.7% with IGROV1 ovarian, 11% with OVCAR-3 ovarian and 24.9% with HS 578T breast.

Take `Cc1cccc(NC(=O)N/C(N)=N/c2nc(C)c(C)s2)c1`: the growth in the experiment on EKVX NSCLC is 55.8%; with SN12C renal, 57.6%; in the experiment on UO-31 renal, 64.3%; with TK-10 renal it was 96.3%; in the experiment with ACHN renal it was 63.4%; in the experiment with CAKI-1 renal, 30.6%. Moreover, the growth is 20% with A498 renal; 53.5% in the experiment on CCRF-CEM leukemia; 21.9% in the experiment with MOLT-4 leukemia; 28.8% in the experiment on RPMI-8226 leukemia; 58% with OVCAR-8 ovarian; 82.3% in the experiment with OVCAR-5 ovarian. Moreover, the growth with OVCAR-4 ovarian was 76%; in the experiment on SK-OV-3 ovarian it was 65.6%; with IGROV1 ovarian it was 47.5%; in the experiment on HS 578T breast, 43.9%; with NCI/ADR-RES ovarian, 25.3%.

Values taken from PubChem BioAssay (NCI).
